# INS promoter inh – TRM-6 insulin promoter activity inhibition. 0.9% of 130,000 active. TRM-6 cells (human fetal islet line), insulin promoter-eGFP reporter, imaging; reporter expression induced with tamoxifen. inhibition, % at 2 µM;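 active = inhibition above the mean plus 3 SD, with well images judged a real hit on visual review, cut at about 60% in these data, passing the limit was not always enough; inconclusive = inhibition over the cutoff but images rejected on review; inactive = inhibition not above the cutoff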
# L major viab – Leishmania major promastigote growth inhibition; 9% of 200,000 active; inhibition, % at 10 µM; Leishmania major promastigotes, resazurin fluorescence viability; in the data active = inhibition above about 50%;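 note: promastigotes grown with compound for 44 hours at 28 °C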
# Cl transport mod – modulators of human KCC2 chloride dependent transport; 2.2% of 190,000 active; B-score of Tl+ flux slope (higher = more flux/activation; lower = inhibition) at 10 µM; KCC2 cells, thallium flux FluoZin-2 fluorescence; AID 1456;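 active = thallium flux slope and its plate-corrected score both differing from the plate sample mean at a set confidence after two filtering rounds, in either direction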;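 note: slope of fluorescence scaled to starting intensity during 10 to 20 s after thallium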
# Target sequence (Q9H2X9 whole entry, looked up): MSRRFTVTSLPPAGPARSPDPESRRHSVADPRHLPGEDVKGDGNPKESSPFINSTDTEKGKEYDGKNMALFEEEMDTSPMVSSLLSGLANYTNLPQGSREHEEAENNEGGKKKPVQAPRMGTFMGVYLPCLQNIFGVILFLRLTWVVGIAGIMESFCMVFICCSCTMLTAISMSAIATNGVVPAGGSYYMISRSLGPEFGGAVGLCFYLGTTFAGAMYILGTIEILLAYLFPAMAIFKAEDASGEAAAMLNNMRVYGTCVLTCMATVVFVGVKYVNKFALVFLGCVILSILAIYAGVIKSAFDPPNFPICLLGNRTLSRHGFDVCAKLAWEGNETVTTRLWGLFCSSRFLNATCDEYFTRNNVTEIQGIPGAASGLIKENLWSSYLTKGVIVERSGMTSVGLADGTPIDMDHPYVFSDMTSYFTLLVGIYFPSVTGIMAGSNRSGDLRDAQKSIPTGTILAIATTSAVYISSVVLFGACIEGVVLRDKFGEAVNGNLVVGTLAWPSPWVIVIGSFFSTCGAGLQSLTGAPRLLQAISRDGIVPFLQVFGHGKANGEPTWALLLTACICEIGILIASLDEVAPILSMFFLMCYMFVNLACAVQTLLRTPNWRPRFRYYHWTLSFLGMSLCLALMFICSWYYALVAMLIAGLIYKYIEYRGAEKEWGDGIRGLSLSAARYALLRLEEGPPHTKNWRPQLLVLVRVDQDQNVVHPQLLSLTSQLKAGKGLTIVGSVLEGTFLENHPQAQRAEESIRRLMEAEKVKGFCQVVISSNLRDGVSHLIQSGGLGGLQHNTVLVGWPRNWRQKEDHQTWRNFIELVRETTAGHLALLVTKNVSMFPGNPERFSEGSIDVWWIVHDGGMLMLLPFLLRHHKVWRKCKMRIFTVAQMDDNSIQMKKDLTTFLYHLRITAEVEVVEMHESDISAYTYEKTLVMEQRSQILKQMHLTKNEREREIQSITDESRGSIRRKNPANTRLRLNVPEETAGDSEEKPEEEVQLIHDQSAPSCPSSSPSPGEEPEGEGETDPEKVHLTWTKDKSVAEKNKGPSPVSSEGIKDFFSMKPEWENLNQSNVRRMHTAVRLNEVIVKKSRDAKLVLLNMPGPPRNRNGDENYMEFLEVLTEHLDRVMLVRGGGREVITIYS
# WT yeast gro inh – growth inhibition of WT yeast, mitochondrial fusion screen; mitochondrial fusion phenotypic screen, WT strain; inhibition, % at 10 µM; 2.1% of 190,000 active; AID 1362; in the data active = inhibition above about 58%; tested in S. cerevisiae
# ROMK primary – modulates human ROMK potassium channel activity | P48048 | Tet-inducible ROMK, thallium flux fluorescence; actives lie on both sides | B-score at 10 µM | 2% of 130,000 active | AID 1918;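 active = signal ratio slope over the read window, or its plate-corrected B-score, at least 3 SD from the plate mean, either direction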;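 note: B-score of the F/F0 ratio slope over 7 to 12 s after thallium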
# Insulin prom up – MIN6 insulin promoter up-regulation; AID 1625; MIN6 insulin promoter-GFP reporter, high-content imaging; active compounds read high; z-score at 5 µM; 0.3% of 190,000 active;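 active = z-score above 3 at 5 µM with at least 500 cells counted in the well; inconclusive = wells under 500 cells, flagged as cytotoxic or low count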
# Hits are given with their value; - = inactive; ? = inconclusive; . = not tested or not shown. Only some compounds are listed: those with a hit (about 12% of all), similar ones and a draw of the others.
SMILES,INS promoter inh,L major viab,Cl transport mod,WT yeast gro inh,ROMK primary,Insulin prom up
COC(=O)c1c(NC(NC(=O)C(C)C)C(Cl)(Cl)Cl)sc2c1CCCC2 (centres undefined),.,-,-,76.6,-,-
Cc1ccc2cccc(OCC(=O)c3cc(C)n(Cc4ccco4)c3C)c2n1,.,-,-,-,-,-
O=C(O)c1cc([N+](=O)[O-])c(N2CCCC2)c([N+](=O)[O-])c1,-,-,-,-,.,-
COc1cc(OC)c(NC(C)C(=O)NCc2ccccc2)cc1Cl (centres undefined),-,-,-,-,-,.
COc1ccc(C2(CNC(=O)/C=C/c3ccco3)CCCC2)cc1OC,.,-,.,-,.,-
OC(CN1C2=NCCCN2c2ccccc21)c1ccc(Cl)cc1 (centres undefined),.,-,.,-,.,-
S=c1[nH]ncn1/N=C/c1cccc(Oc2ccccc2)c1,-,-,.,72.9,-,-
CCCCN(C)CCCNC(=O)CS(=O)Cc1nc(-c2ccc(OC)c(OC)c2)oc1C (centres undefined),-,-,-,-,.,-
COc1cc(CNCC(C)C)c(Br)cc1OCC(=O)NCc1ccccc1,-,96,-,-,-,.
c1ccc(-n2nnnc2Sc2n[nH]c(-c3ccncc3)n2)cc1,.,-,.,-,.,.
COc1ccc(/C=C2\SC(=S)N(CC3CCCO3)C2=O)cc1 (centres undefined),.,.,-,.,-,-
COc1ccc(C(=O)NC(=S)NC(C)(C)C)cc1Br,-,-,4.1,-,.,-
CC1=C(C)/C(=N\OS(=O)(=O)c2ccc(C)cc2)C=CC1=O,-,100,-,-,-,-
CCCCOC(=O)c1cc(Cl)c(O)c(OC)c1,.,.,-,.,.,-
CCN1CCN(c2nc3c(c(=O)n(C)c(=O)n3C)n2CCSc2nccc(C)n2)CC1,.,-,.,-,.,-
CC(C(=O)Nc1ccccc1Sc1ccccc1)N(c1ccccc1)S(C)(=O)=O (centres undefined),-,99,.,-,.,.
Cc1ccc2oc(=O)c3cc(C(=O)N4CCN(C(=O)c5ccco5)CC4)sc3c2c1,.,-,-2.5,-,.,-
COc1ccc(C2C(C#N)=C(N)Nc3nc4ccccc4n32)cc1 (centres undefined),-,65,-,-,.,-
O=C(C[n+]1cccc(/C=N/O)c1)N1CCCCCC1,-,-,-,-,-,-
Cn1cccc1/C=C1\SC(=S)N(NC(=O)c2ccccc2Cl)C1=O,-,-,-,-,-,-
COc1ccccc1Nc1ccc([N+](=O)[O-])cc1N,-,-,-,-,-,-
CCOc1ccc(NC(=O)CCSc2ccc3ccccc3n2)cc1,-,-,-,-,.,-
CCn1c2c(c(=N)c3c1CCC3)CCC2,-,-,-,-,-,-
COc1ccc(CCC(C)NCC2CCCCC2)cc1 (centres undefined),.,87,-,-,.,-
C=CCn1c(=NC(=O)c2ccc(S(=O)(=O)N3CCCc4ccccc43)cc2)sc2cc(S(N)(=O)=O)ccc21,-,100.0,-,-,-,-
SMILES,INS promoter inh,L major viab,Cl transport mod,WT yeast gro inh,ROMK primary,Insulin prom up
COCCCN(C(=S)Nc1cc(C)cc(C)c1)C(C)c1ccncc1 (centres undefined),-,82,-,-,-,-
O=C(CO/N=C/c1ccccc1O)N1CCc2ccccc21,-,75,-,-,-,-
O=C(O/N=C/c1cccc([N+](=O)[O-])c1)C1CC1,-,-,.,-,.,-
O=C(c1cc(C2CC2)nc2ccc(Br)cc12)N1N=C(C(F)F)CC1(O)C(F)F (centres undefined),-,-,-,74,.,.
Cc1ccc(-c2csc(NC(=O)CSc3nc4ccccc4o3)n2)cc1,-,81,-,-,-,-
CCOC(=O)N1CCC(N(CCN(C)C)C(=S)Nc2cccc(OC)c2)CC1,-,-,-,-,-,-
CCCn1c(NC(=O)C2COc3ccccc3O2)nc2ccccc21 (centres undefined),-,-,-,-,.,-
CCOC(=O)/C(C#N)=C/C=C1\C=Cc2ccccc2N1CC,-,-,-,-,-,.
N/N=C1\CCCc2nonc21,.,-,-,-,-,-
CC(C)N1CCC2(CC1)N=C(c1ccc3c(c1)OCO3)CC(c1cc(Cl)ccc1O)N2 (centres undefined),-,100,-,-,.,-
CC(=O)C1=C(c2cccc([N+](=O)[O-])c2)N(C(C)=O)n2c(C)nnc2S1,-,-,-,59.5,-,-
Cc1ccccc1C(=O)NC1CCN(C(=O)N(c2ccccc2)c2ccccc2)CC1,-,-,-,-,.,-
CCOC(=O)Cc1ccc(NC(=O)c2cccc([N+](=O)[O-])c2)cc1,.,-,-,-,-,-
c1cncc(Cc2cc3ccccc3[nH]2)c1,-,50,-,-,-,-
CC(C)(C)c1cc(C(=O)N/N=C/c2ccccc2O)n(-c2ccccc2)n1,-,99.1,-,-,.,-
Cc1ccc(SCCNC(=O)c2ccc(C)c(S(=O)(=O)Nc3cccc(C)c3)c2)cc1,-,78,-,-,-,-
COc1cccc(CN2CCCN(S(=O)(=O)c3ccc(Br)cc3)CC2)c1,-,93,-,-,.,-
CCN1CCN(C(=S)Nc2cccc(C(F)(F)F)c2)CC1,-,59.9,-,-,-,.
O=C(Nc1nc2c(ccc3ccccc32)s1)c1cc([N+](=O)[O-])ccc1N1CCOCC1,.,-,-,-,-,-
Cc1ccc2nc(N(CCCN(C)C)C(=O)c3ccco3)sc2c1,-,-,-,-,-,-
CCC(=O)c1cc(F)c(N2CCN(S(=O)(=O)c3ccc(C)cc3)CC2)cc1C,.,69,-,-,.,-
COc1ccccc1NC(=O)N1CCc2[nH]c3ccc(F)cc3c2C1,-,-,.,-,.,-
CCSc1nc(-c2ccc(OC)cc2)cc(-c2ccccc2)c1C#N,-,-,.,-,-,-
O=C(CCCC(=O)N(c1ccc2c(c1)OCCO2)C(C(=O)NC1CCCCC1)c1ccc(Cl)cc1)Nc1ccccn1 (centres undefined),.,58,.,-,.,-
COc1ccccc1-n1c(-c2cn(C)nc2C)n[nH]c1=S,-,-,-,-,-,-
SMILES,INS promoter inh,L major viab,Cl transport mod,WT yeast gro inh,ROMK primary,Insulin prom up
Clc1ccc(CNc2nc(CN3CCOCC3)nc3scc(-c4ccccc4)c23)cc1,-,-,-,79,-,-
COc1ccc(NC(=S)NCCN2CCC(C)CC2)cc1Cl,.,69,-,-,-,-
Cc1ccc(-n2nnc3c(=O)n(CC(=O)NCc4ccco4)cnc32)cc1,.,-,-,-,.,-
COC(=O)c1cccc(NC(=O)CCc2ccccc2)c1,-,-,-,-,-,-
COc1ccc(S(=O)(=O)Cc2ccc(C(=O)N3CCN(C(=O)c4ccco4)CC3)o2)cc1,.,-,.,-,.,-
O=C1/C(=C/c2ccccn2)COc2ccccc21,-,100.4,-,-,-,-
Cc1ccc(S(=O)(=O)N2CCCC(C(=O)NCC(C)C)C2)cc1 (centres undefined),.,-,-,-,-,-
COc1ccccc1N1CCN(C(=O)CSc2ncccc2-c2nc3ccccc3[nH]2)CC1,-,50,.,-,-,-
C(=C1/CCCC2=C1Nc1ncnn1C2c1ccccc1)/c1ccccc1 (centres undefined),73,100,-,-,.,-
COCCn1c(=O)[nH]c(=O)c2cc(C(=O)c3cc(Cl)ccc3O)cnc21,.,-,-,63,-,-
CC1CC(C)CN(c2cc3c(cc2[N+](=O)[O-])C(=O)N(c2ccccc2)C3=O)C1 (centres undefined),-,85,-,-,-,-

# Screening data: PubChem BioAssay, several laboratories
